Consider 16 compounds from PubChem BioAssay (NCATS).

Molecules are shown by their SMILES. Results filed as inconclusive are left out. Where a call stands in place of a potency, no number is given. The source made the active and inactive calls. Calls come from the whole dose curve; tested in HEK293 reporter line. Peptide text beside a SMILES is read from it.

A short description of the test: qHTS for Inhibitors of the Functional Ribonucleoprotein Complex (vRNP) of Lassa (LASV) Arenavirus: Viability assay - alamar blue signal for LASV Primary Screen (AID 1347083). Note: nearly all actives have a fitted effect of over 80% in size. The settings on record: cell viability, alamar blue fluorescence (LASV minigenome counter-screen); series mostly up to 57.5 µM. In general terms: qHTS replaces the single test concentration by a dilution series.
As for `O=C(O)Cc1ccc(OCCNC[C@H](O)c2ccccc2)cc1`, the Potency entry is “inactive”.
Next, `CCN(CC)CCOC(=O)c1ccc(N)cc1`: “inactive”; `CC(=O)NC[C@H]1CN(c2ccc(N3CCOCC3)c(F)c2)C(=O)O1`: “inactive”.
Regarding `CCNC(=O)[C@@H]1CCCN1C(=O)[C@H](CCCN=C(N)N)NC(=O)[C@H](CC(C)C)NC(=O)CNC(=O)[C@H](Cc1ccc(O)cc1)NC(=O)[C@H](CO)NC(=O)[C@H](Cc1c[nH]c2ccccc12)NC(=O)[C@H](Cc1cnc[nH]1)NC(=O)[C@@H]1CCC(=O)N1` (HELM PEPTIDE1{[Glp].H.W.S.Y.G.L.R.P.[CCN[*:1]]}$$$$V2.0), the Potency entry is “inactive”.
As to `Oc1ccc(Cl)c2cccnc12`, the Potency result was “inactive”.
The same measure for `O=C(O)c1cc(-c2ccccc2)nc2ccccc12`: “inactive”; for `CN1C(CSCC(F)(F)F)Nc2cc(Cl)c(S(N)(=O)=O)cc2S1(=O)=O` (stereo unspecified): “inactive”.
`CCCN1CCCC[C@H]1C(=O)Nc1c(C)cccc1C`: the Potency result was “inactive”.
The same measure for `CC(=O)[C@@]1(O)CC[C@H]2[C@@H]3C[C@H](C)C4=CC(=O)C=C[C@]4(C)[C@@]3(F)[C@@H](O)C[C@@]21C`: “inactive”; for `CC(O)(P(=O)(O)O)P(=O)(O)O`: “inactive”.
As for `CN=C(NC#N)Nc1ccc(C2=NNC(=O)CC2C)cc1` (stereo unspecified), the Potency entry is “inactive”.
Next, `COC(=O)/C=C(/C)N`: “inactive”.
With `COc1ccccc1N1CCN(CCCCNC(=O)c2ccc(-c3ccc(C(C)=O)cc3)cc2)CC1`, the Potency result was “inactive”.
Next, `O=C(OOC(=O)c1ccccc1)c1ccccc1`: “inactive”; `CC(=O)Nc1c(I)c(NC(C)=O)c(I)c(C(=O)O)c1I`: “inactive”; `O=C(C1CCCCC1)N1CC(=O)N2CCCc3ccccc3C2C1` (stereo unspecified): “inactive”.
